The whole screen tested about 39,000 compounds, of which about 3,300 (8.5%) were called active. For the sample, actives were picked, then their nearest neighbours and some compounds at random.
The compounds below were run on HepG2 (assay: cytotoxicity call (relative viability < 0.9)). Conditions: 10 µM.

| SMILES | cytotoxicity call |
| --- | --- |
| Cc1noc(C)c1NC(=O)N[C@@H]1C=C[C@@H](CC(=O)NCCCN(C)C)O[C@H]1CO | inactive |
| COc1ccc(CN(C)C[C@H]2Oc3ccc(NC(=O)Nc4cccc5ccccc45)cc3C(=O)N([C@@H](C)CO)C[C@@H]2C)cc1 | inactive |
| COCCOC(=O)N1C(=O)[C@@]2(c3cc(C#CCNC(N)=O)ccc31)[C@H](C(=O)N1CCCCCCC1)[C@H]1C(=O)O[C@H](c3ccccc3)[C@H](c3ccccc3)N1[C@@H]2c1ccccc1OCCO | inactive |
| COc1ccc(S(=O)(=O)N(C)C[C@H]2Oc3ccc(NC(=O)CCC(F)(F)F)cc3CC(=O)N([C@H](C)CO)C[C@H]2C)cc1 | inactive |
| C[C@@H]1CN([C@H](C)CO)C(=O)c2cc(NS(=O)(=O)c3ccccc3)ccc2O[C@@H](C)CCCCO[C@@H]1CN(C)Cc1ccc(Cl)c(Cl)c1 | active |
| COCC#Cc1cnc2c(c1)C(=O)N([C@@H](C)CO)C[C@H](C)[C@H](CN(C)S(=O)(=O)c1cn(C)cn1)O2 | inactive |
| C[C@H]1CN([C@@H](C)CO)C(=O)c2cccc(NC(=O)Nc3ccc(F)cc3)c2O[C@@H]1CN(C)Cc1ccc(-c2ccccc2)cc1 | inactive |
| Cc1ccc(S(=O)(=O)N(C)C[C@@H]2OCCCC[C@@H](C)Oc3ccc(NC(=O)Nc4ccc(C(F)(F)F)cc4)cc3C(=O)N([C@@H](C)CO)C[C@H]2C)cc1 | active |
| OC[C@H]1CC[C@@H]2O[C@H](CCc3ccc(C#CCc4ccccc4)cc3)[C@H](n3cc(-c4ccccc4)nn3)C[C@@H]2O1 | inactive |
| Nc1oncc1-c1ccc(Cl)cc1 | inactive |
| Cc1ccc(S(=O)(=O)Nc2ccc3c(c2)CC(=O)N([C@@H](C)CO)C[C@@H](C)[C@@H](CN(C)C(=O)NC(C)C)O3)cc1 | inactive |
| O=C(CCCCCCC(=O)NO)NO | inactive |
| CCN(CC)CCNC(=O)c1c(C)[nH]c(/C=C2/C(=O)Nc3ccc(-c4csc(-c5ccccc5)n4)cc32)c1C | active |
| COc1ccc(C#Cc2ccc([C@@H]3[C@H](CO)N4CCCCN(S(=O)(=O)c5cn(C)cn5)C[C@@H]34)cc2)cc1 | active |
| CO[C@H]1O[C@H](CO)[C@@H](OC(=O)Nc2ccccc2-c2ccccc2)[C@H](OC(=O)Nc2ccccc2)[C@@H]1OC(=O)Nc1ccccc1 | active |
| COc1ccccc1C#Cc1ccc2c(c1)O[C@@H](CN(C)Cc1ccncc1)[C@@H](C)CN([C@@H](C)CO)S2(=O)=O | inactive |
| COc1ccc(S(=O)(=O)N(C)C[C@@H]2Oc3ccc(NC(=O)C4CC4)cc3C(=O)N([C@@H](C)CO)C[C@@H]2C)cc1 | inactive |
| CN1C(=O)c2cc(NC(=O)C3CCOCC3)ccc2OC[C@@H]2O[C@@H](CC(=O)NCc3ccc4c(c3)OCO4)CC[C@H]21 | inactive |
| CN1CCN(C(=O)C[C@H]2CC[C@H]3[C@@H](COc4ccc(NC(=O)c5ccc(F)c(F)c5)cc4C(=O)N3C)O2)CC1 | inactive |
| O=C(O)C[C@@H]1C(=O)O[C@H]2[C@@H](OC(=O)c3cc(O)c(O)c(O)c3)[C@H](OC(=O)c3cc(O)c(O)c4c3[C@H]1[C@H](O)C(=O)O4)[C@H](OC(=O)c1cc(O)c(O)c(O)c1)O[C@@H]2COC(=O)c1cc(O)c(O)c(O)c1 | active |
| C[C@@H]1CN([C@H](C)CO)C(=O)CCCn2nncc2CO[C@@H]1CN(C)S(=O)(=O)c1cn(C)cn1 | inactive |

| SMILES | cytotoxicity call |
| --- | --- |
| C[C@@H]1CN([C@@H](C)CO)C(=O)CCCn2nncc2CO[C@H]1CN(C)Cc1ccc2c(c1)OCCN2C | inactive |
| C[C@H](CO)N1C[C@H](C)[C@@H](CN(C)Cc2ccc(-c3ccccc3)cc2)Oc2ccc(NC(=O)Cc3ccccc3)cc2C1=O | inactive |
| C[C@@H]1CN([C@@H](C)CO)C(=O)c2cccc(NC(=O)Nc3ccc4c(c3)OCO4)c2O[C@@H]1CN(C)Cc1ccc(Oc2ccccc2)cc1 | inactive |
| O=C(C[C@@H]1CC[C@H]2[C@@H](COC[C@@H](O)CN2C(=O)Nc2ccc(Cl)c(Cl)c2)O1)NCc1ccncc1 | inactive |
| C[C@@H]1CN([C@H](C)CO)C(=O)c2cc(NC(=O)CCCCCC(=O)Nc3ccccc3N)ccc2O[C@H]1CN(C)C(=O)Nc1ccc(C(F)(F)F)cc1 | inactive |
| O=C(C[C@@H]1CC=CCCC(=O)OC[C@H](Cc2c[nH]c3ccccc23)NC1=O)N[C@@H](CO)Cc1ccccc1 | inactive |
| CCc1nc2ccccc2c(N)c1C | inactive |
| C[C@@H]1CN([C@H](C)CO)C(=O)c2cc(-c3cccnc3)cnc2O[C@@H]1CN(C)Cc1ccc(Oc2ccccc2)cc1 | inactive |
| C[C@H]1CCCCO[C@H](CN(C)Cc2ccc(C(=O)O)cc2)[C@@H](C)CN([C@@H](C)CO)C(=O)c2cc(NS(=O)(=O)c3ccc(Cl)cc3)ccc2O1 | inactive |
| C[C@@H]1CN([C@H](C)CO)C(=O)c2cccc(NS(=O)(=O)c3ccccc3)c2O[C@H]1CN(C)S(=O)(=O)c1cccs1 | inactive |
| C[C@@H]1CN([C@@H](C)CO)C(=O)c2cc(C#CC3(O)CCCC3)cnc2O[C@@H]1CN(C)S(C)(=O)=O | inactive |
| C[C@@H]1CN([C@@H](C)CO)C(=O)c2cccc(NC(=O)c3ccc(-c4nccs4)cc3)c2O[C@@H]1CN(C)Cc1ccc(C(F)(F)F)cc1 | active |
| CC1=NCCC2c3ccc(O)cc3NC12 (configuration not stated) | active |
| C[C@@H]1CN([C@H](C)CO)C(=O)c2cc(NC(=O)Cc3cn(C)c4ccccc34)ccc2O[C@@H]1CN(C)Cc1ccc(-c2ccccc2)cc1 | inactive |
| CC(C)NC(=O)N(C)C[C@H]1Oc2ccc(NC(=O)C3CCCCC3)cc2CC(=O)N([C@H](C)CO)C[C@H]1C | inactive |
| C[C@@H]1CN([C@@H](C)CO)S(=O)(=O)c2ccc(C#C[C@@H](C)O)cc2O[C@H]1CN(C)C(=O)CN(C)C | inactive |
| C[C@@H]1CN([C@@H](C)CO)C(=O)Cc2cc(NC(=O)C3CC3)ccc2O[C@H]1CN(C)C(=O)Nc1ccccc1 | inactive |
| C[C@@H]1CCCCO[C@@H](CN(C)C(=O)C2CCCCC2)[C@H](C)CN([C@@H](C)CO)C(=O)c2cc(NS(=O)(=O)c3ccc(F)cc3)ccc2O1 | inactive |
| CC(C)NC(=O)Nc1ccc2c(c1)C(=O)N([C@H](C)CO)C[C@@H](C)[C@H](CN(C)Cc1ccc(C(F)(F)F)cc1)OCCCC[C@@H](C)O2 | active |
| C[C@H](CO)N1C[C@H](C)[C@@H](CN(C)Cc2ccc(Oc3ccccc3)cc2)Oc2ccc(NC(=O)NC3CCCCC3)cc2CC1=O | inactive |
| COc1cc(NC(=O)CCN2CCC(OC(=O)Nc3ccccc3-c3ccccc3)CC2)c(Cl)cc1CNC[C@H](O)c1ccc(O)c2nc(O)ccc12 | active |
